# Values without a mark were called inactive. Inconclusive results are not listed. A call without a number means that no potency is given here. Calls of active or inactive are those of the source. Calls follow the shape of the dose curve; as a rule, active = well fitted curve in the direction sought with a large enough effect; inconclusive = small, poorly fitted or top-dose-only effect, or another doubt; inactive = no such curve, though single readings can be large; an effect the other way counts as inactive or inconclusive.
# Experiments:
# [1] = target: Cytochrome P450 2D6 (Homo sapiens) (UniProt P10635); test: qHTS for inhibitors of CYP2D6 against the NCATS DSHEA and TCM libraries (AID 1919972)
# Procedure, shortened: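 Luminescent P450-Glo read-out of CYP2D6 turnover of a luciferin substrate after NADPH-driven reaction of 30-45 min at room temperature. Compounds were first preincubated 15 min with enzyme at titrated concentrations; quinidine was the intraplate control.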
# [2] = KB-3-1 P-gp reporter qHTS against the NCATS DSHEA and TCM libraries (AID 1919975)
# Procedure, shortened: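 Cell viability by CellTiter-Glo luminescence following ~72 h compound exposure (concentration-response). Uses parental, non-P-gp-overexpressing KB-3-1 line, 500 cells/well in DMEM/10% FBS, attached ~4 h before dosing.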
# [3] = target: Cytochrome P450 1A2 (Homo sapiens) (UniProt P05177); test: qHTS for inhibitors of CYPIA2 against the NCATS DSHEA and TCM libraries (AID 1919976);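 also: light from luciferin formed by CYP1A2 from a pro-luciferin substrate; series mostly up to about 37 µM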
# Procedure, shortened: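 CYP1A2 + luciferin substrate, 100 mM KPO4-type buffer; cmpd 15 min RT; 1x NADPH regen, 30-45 min RT dark; detection reagent 30 min RT; luminescence. Minus-enzyme wells as background; furafylline intraplate control.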
# [4] = qHTS Counterscreen for compound interference against the NCATS DSHEA and TCM libraries (AID 1919978); conditions: firefly luciferase detection reagent interference, luminescence;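 also: compounds preincubated with 1 µM D-luciferin or buffer before detection reagent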
# Procedure, shortened: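 With 1 uM D-luciferin or phosphate buffer only, compounds at final 19.5 nM–39.8 uM were incubated for 15 min at room temperature. Luciferase detection reagent was then added, and luminescence was measured after a further 30 min at room temperature.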
# [5] = Dual reporter qHTS for agonist of Pregnane X Receptor (hPXR) against the NCATS DSHEA and TCM libraries: Fluorescence readout (AID 1920058)
# Procedure, shortened: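 HepG2 hPXR-Luc, 2000 cells/well, 5 h attach; cpds ~24 h, 37 °C/5% CO2; CellTiter-Fluor 1 h; fluor. Ex/Em 405/540 nm = viability.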
# [6] = target: Nuclear receptor subfamily 1 group I member 2 (Homo sapiens) (UniProt O75469); test: Dual reporter qHTS for agonist of Pregnane X Receptor (hPXR) against the NCATS DSHEA and TCM libraries: Luminescence readout (AID 1920059)
# Procedure, shortened: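 hPXR-LucHepG2 cells in phenol red-free DMEM with 5% charcoal-stripped FBS, 2000 cells/well, attached 5 h, then exposed 24 h at 37C to compounds; rifampicin as positive agonist control (2.8 nM–92 uM). Luciferase luminescence read.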
# [7] = target: Nuclear receptor subfamily 1 group I member 2 (Homo sapiens) (UniProt O75469); test: Dual reporter qHTS for antagonist of Pregnane X Receptor (hPXR) against the NCATS DSHEA and TCM libraries: Luminescence Readout (AID 1920060);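 also: HepG2 cells carrying hPXR luciferase reporter stimulated with rifampicin at 2 µM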
# Procedure, shortened: (§1)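 hPXR-Luc HepG2 cells exposed 24 h at 37 C to compounds with 2 uM rifampicin in antagonist mode; luciferase luminescence measured by ONE-Glo, with CellTiter-Fluor viability read beforehand.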
# [8] = Dual reporter qHTS for antagonist of Pregnane X Receptor (hPXR) against the NCATS DSHEA and TCM libraries: Fluorescence Readout (AID 1920061)
# Procedure, shortened: as §1
# [9] = qHTS Assay for Identification of Small Molecule Antagonists for Thrombopoietin (TPO) Signaling Pathway (AID 918); conditions: TPO-dependent cell signaling reporter, antagonist mode; also: potency is read from the fitted curve at half-maximal effect; nearly all actives have a fitted effect of over 60% in size
# Procedure, shortened: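 Ba/F3 (murine, hTPO-R, GPIIb-luc reporter); overnight IL-3 withdrawal; cpd + TPO 26 pM final (EC50); 24 h 37 C/5% CO2; Steadylite luminescence after 10 min RT.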
# [10] = High Content Imaging Cell-Based qHTS for Inhibitors of the mTORC1 Signaling Pathway in MEF Cells (AID 2667); also: potency is read from the fitted curve at half-maximal effect
# Procedure, shortened: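 MEF (Tsc2-/-, p53-/-, WT Tsc2 re-expressed); cpd 24 h, 37 °C; PFA fix; Alexa-488 anti-p-rpS6 Ser235/236, PI, Hoechst; IN Cell imaging; Hoechst/Alexa-488 intensity ratio; % active cells, thresholds set from rapamycin and DMSO wells.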
# [11] = qHTS for compounds that reverse cellular toxicity of Amyloid beta (A-beta) peptide in yeast: LOPAC Validation Assay (AID 720559)
# Procedure, shortened: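 Rescue of A-beta toxicity was scored as yeast growth by 600 nm absorbance after 48 hr at 30 C with compound. Normalization used DMSO (negative) and equimolar ferric chloride plus clioquinol (positive).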
# [12] = target: Cytochrome P450 2D6 (Homo sapiens) (UniProt P10635); test: qHTS Assay for Inhibitors and Substrates of Cytochrome P450 2D6 (AID 891);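 also: luciferin methyl ether substrate demethylated by CYP2D6 with NADPH regeneration; nearly all actives have a fitted effect of over 60% in size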
# Procedure, shortened: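 Human CYP2D6 (5 nM) with 30 uM Luciferin-ME EGE (at Km) in 100 mM KPO4, compound preincubated 10 min, then NADPH regeneration system for 60 min at room temperature. Luciferin read by luminescence; normalized to 1.43 uM quinidine.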
# [13] = target: D(1A) dopamine receptor (Homo sapiens) (UniProt P21728); test: HTS Assay for Allosteric Agonists of the Human D1 Dopamine Receptor: Primary Screen for Potentiators (AID 488982); also: potency is read from the fitted curve at half-maximal effect
# Procedure, shortened: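 Tetracycline-induced HEK293 T-REx cells force-coupled to calcium signalling were incubated overnight at 30 C and dye-loaded at room temperature. Calcium flux over 180 s after compound addition flagged agonists; a further 180 s read after EC20 dopamine flagged potentiators.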
# [14] = target: DNA dC->dU-editing enzyme APOBEC-3G (Homo sapiens) (UniProt Q9HC16); test: qHTS for inhibitors of Vif-A3G interactions: Validation (AID 588379); also: potency is read from the fitted curve at half-maximal effect
# Procedure, shortened: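 HeLa cells stably expressing Vif and A3G-eYFP, 700 cells/well, incubated overnight at 37 deg C, then exposed to compound overnight at 37 deg C. Inhibition of Vif-mediated degradation read as increased yellow fluorescence (Ex 488/Em 500-530) by laser-scanning cytometry.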
# Chain of Cytochrome P450 2D6 (Homo sapiens) (P10635 whole entry, looked up): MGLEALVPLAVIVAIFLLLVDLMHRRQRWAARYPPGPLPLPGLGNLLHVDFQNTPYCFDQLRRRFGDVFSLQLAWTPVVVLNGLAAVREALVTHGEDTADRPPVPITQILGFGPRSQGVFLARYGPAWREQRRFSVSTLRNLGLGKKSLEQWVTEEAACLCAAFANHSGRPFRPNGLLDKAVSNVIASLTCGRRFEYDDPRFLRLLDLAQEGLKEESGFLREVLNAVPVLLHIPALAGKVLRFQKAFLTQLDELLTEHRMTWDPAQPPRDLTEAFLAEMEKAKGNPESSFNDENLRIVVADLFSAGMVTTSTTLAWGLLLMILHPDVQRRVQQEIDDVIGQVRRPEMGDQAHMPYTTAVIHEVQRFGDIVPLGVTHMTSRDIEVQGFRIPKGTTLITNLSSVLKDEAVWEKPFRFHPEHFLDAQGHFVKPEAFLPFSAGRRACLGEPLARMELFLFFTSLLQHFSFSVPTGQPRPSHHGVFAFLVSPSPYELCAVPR
# Chain of Nuclear receptor subfamily 1 group I member 2 (Homo sapiens) (O75469 whole entry, looked up): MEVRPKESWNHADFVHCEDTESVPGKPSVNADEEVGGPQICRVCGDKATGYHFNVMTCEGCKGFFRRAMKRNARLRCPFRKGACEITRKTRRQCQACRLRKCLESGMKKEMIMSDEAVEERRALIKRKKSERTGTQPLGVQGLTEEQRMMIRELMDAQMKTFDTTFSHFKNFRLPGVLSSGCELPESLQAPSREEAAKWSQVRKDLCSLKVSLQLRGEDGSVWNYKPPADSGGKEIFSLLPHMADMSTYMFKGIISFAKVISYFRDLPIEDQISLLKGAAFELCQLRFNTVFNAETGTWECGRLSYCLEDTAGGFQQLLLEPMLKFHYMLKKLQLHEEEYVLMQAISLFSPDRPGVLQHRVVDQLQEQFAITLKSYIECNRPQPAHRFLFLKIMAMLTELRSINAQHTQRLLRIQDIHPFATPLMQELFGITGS
# Chain of Cytochrome P450 1A2 (Homo sapiens) (P05177 whole entry, looked up): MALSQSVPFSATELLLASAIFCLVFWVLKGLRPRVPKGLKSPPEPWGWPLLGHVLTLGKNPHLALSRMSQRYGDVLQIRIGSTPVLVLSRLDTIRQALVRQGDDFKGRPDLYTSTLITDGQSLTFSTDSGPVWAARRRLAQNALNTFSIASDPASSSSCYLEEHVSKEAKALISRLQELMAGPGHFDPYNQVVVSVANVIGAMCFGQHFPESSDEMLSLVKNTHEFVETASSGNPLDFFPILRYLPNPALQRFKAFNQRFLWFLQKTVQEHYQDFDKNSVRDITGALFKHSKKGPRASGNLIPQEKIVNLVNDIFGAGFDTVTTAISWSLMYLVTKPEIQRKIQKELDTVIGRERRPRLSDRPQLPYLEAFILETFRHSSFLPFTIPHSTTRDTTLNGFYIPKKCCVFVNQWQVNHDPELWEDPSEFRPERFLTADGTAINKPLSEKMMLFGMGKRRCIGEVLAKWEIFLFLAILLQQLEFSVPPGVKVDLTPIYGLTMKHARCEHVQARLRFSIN
# Chain of D(1A) dopamine receptor (Homo sapiens) (P21728 whole entry, looked up): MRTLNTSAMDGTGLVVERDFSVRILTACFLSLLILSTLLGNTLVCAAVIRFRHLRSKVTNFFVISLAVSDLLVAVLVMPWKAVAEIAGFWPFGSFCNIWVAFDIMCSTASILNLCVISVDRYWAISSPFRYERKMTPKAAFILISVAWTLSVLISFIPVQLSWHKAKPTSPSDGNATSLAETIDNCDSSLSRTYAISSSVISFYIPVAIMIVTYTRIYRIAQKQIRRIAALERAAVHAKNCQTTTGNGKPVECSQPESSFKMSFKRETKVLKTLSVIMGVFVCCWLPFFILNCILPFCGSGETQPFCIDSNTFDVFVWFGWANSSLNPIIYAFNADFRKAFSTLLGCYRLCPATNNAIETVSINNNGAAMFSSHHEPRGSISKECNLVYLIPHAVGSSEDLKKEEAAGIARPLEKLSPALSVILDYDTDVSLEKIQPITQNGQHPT
# Chain of DNA dC->dU-editing enzyme APOBEC-3G (Homo sapiens) (Q9HC16 whole entry, looked up): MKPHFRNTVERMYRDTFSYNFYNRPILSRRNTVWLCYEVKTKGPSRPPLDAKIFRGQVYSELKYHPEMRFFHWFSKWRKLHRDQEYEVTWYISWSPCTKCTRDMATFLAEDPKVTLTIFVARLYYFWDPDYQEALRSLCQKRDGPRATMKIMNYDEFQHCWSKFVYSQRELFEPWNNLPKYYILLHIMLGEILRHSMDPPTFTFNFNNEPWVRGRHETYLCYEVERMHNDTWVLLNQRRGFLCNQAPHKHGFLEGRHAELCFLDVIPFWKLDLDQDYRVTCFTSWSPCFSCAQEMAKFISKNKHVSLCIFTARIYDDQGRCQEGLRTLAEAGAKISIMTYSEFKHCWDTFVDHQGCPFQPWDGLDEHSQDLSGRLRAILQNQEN
structure (smiles),measurement,setting,value
C=C(C)[C@@H]1CC=C(C=O)CC1,outcome,[1],inactive
same,outcome,[2],inactive
same,Potency,[3],inactive
same,max response,[4],-1.03%
same,outcome,[5],inactive
same,outcome,[6],inactive
same,outcome,[7],inactive
same,outcome,[8],inactive
O=c1oc(Cl)c(Cl)c2ccccc12,Potency,[9],12.6 µM (active)
same,Potency,[10],18.5 µM (active)
same,outcome,[11],inactive
Nc1nc2ccc(Cl)cc2c2nc(-c3ccco3)nn12,Potency,[12],inactive
same,Potency,[13],1.3 µM (active)
same,Potency,[14],0.596 µM (active)

# Source: PubChem BioAssay (NCATS)
